# Six1-Eya2 inh – blocks human Six1 binding to Eya2; Q15475+O00167; AlphaScreen GST-Six1/His-Eya2 binding, biochemical; active compounds read low; activity change, % (test concentration not listed); 360,000 tested, 0.56% active; AID 651725; in the data active = activity change below about -65%; inconclusive = mostly about -30% to -63%; also: % is scaled to controls: 0 for no effect and ±100 for the full control effect
#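 AlphaScreen luminescence read after one hour at 37 °C in darkness. Pin-transferred compounds met GST-Six1 and His-Eya2 protein (5X stock 250 nM/500 nM) plus glutathione donor and Ni-chelate acceptor beads (5X, 50 ug/mL).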
# BAZ2B inh – inhibitors of human BAZ2B bromodomain; Q9UIF8; AlphaScreen BAZ2B-H3K14Ac peptide displacement; Potency, µM (doses to about 114 µM), for the others: at the highest dose activity change, negative = inhibition, most hits filed as inhibitors; 360,000 tested, 4.4% active; also: potency is read from the fitted curve at half-maximal effect; % is scaled to controls: 0 for no effect and ±100 for the full control effect; nearly all actives have a fitted effect of over 60% in size
#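 AlphaScreen displacement: compounds (up to 110uM) incubated 30 min at room temperature with a preformed 50 nM BAZ2B/50 nM biotinylated H3K14Ac peptide complex in PBS pH 7.4 with Tween-20. Donor and acceptor beads at 10 ug/mL final added, 20 min light-protected before reading.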
# JMJD2A Tudor inh – inhibitors of human JMJD2A Tudor domain; AID 504339; 390,000 tested, 4.4% active; Potency, µM (titrated, usually from 114 µM), without a hit: at the highest dose activity change, negative = inhibition, actives largely listed as inhibitors; AlphaScreen JMJD2A-Tudor / H3K4me3 peptide binding; also: potency is read from the fitted curve at half-maximal effect; % is scaled to controls: 0 for no effect and ±100 for the full control effect; nearly all actives have a fitted effect of over 50% in size
# CtBP-E1A inh – CtBP/E1A binding inhibition; activity change, % (test concentration not listed); 340,000 tested, 0.49% active; AlphaScreen GST-E1A/His-CtBP binding, 1536-well; active compounds read low; AID 651724; in the data active = activity change below about -65%; inconclusive = mostly about -30% to -63%; also: % is scaled to controls: 0 for no effect and ±100 for the full control effect
#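 Homogeneous bead-based format: GST-tagged E1A captured on glutathione donor beads, His-tagged CtBP on nickel acceptor beads; compounds precede bead addition by 2 h at 37 °C.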
# G9a inh – inhibitors of human histone lysine methyltransferase G9a; 350,000 tested, 8.8% active; Q96KQ7; G9a H3K9 monomethylation, AlphaScreen, 2 h; AID 504332; Potency, µM (highest dose often 102 µM), without a hit: at the top dose activity, negative = inhibition, usual class: inhibitors; also: potency is read from the fitted curve at half-maximal effect; % is scaled to controls: 0 for no effect and ±100 for the full control effect; nearly all actives have a fitted effect of over 75% in size
#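 Quantitative HTS format: methyltransferase activity on a biotin-tagged H3K9 peptide is measured by AlphaScreen, using a rabbit anti-monomethyl-H3K9 antibody with streptavidin donor and anti-IgG acceptor beads. Final levels are 20 nM enzyme, 500 nM peptide, 20 uM SAM; 2 h RT.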
# HP1b binding inh – inhibitors of HP1-beta chromodomain binding to methylated histone tails; P83916; AlphaScreen HP1-beta / biotin-H3K9me3 peptide binding; 390,000 tested, 0.56% active; Potency, µM (titrated, usually from 114 µM), for inactives: at the highest dose activity change, negative = inhibition, usual class: inhibitors; AID 540317; also: potency is read from the fitted curve at half-maximal effect; nearly all actives have a fitted effect of over 70% in size
#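 Compound inhibition of the preformed complex between 50 nM HP1-beta and 50 nM biotinylated H3K9me3 peptide was read by AlphaScreen. Buffer was PBS pH 7.4 with 0.01% Tween-20. Incubations ran 30 min at room temperature, with 10 ug/mL donor/acceptor beads.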
# Starred values were filed as active, the others as inactive; ? = inconclusive; · = no result shown; [ ] = remark or other dose. An excerpt weighted towards active compounds, which were near 10% of everything screened. Unless noted, calls follow the shape of the dose curve; as a rule, active = well fitted inhibition curve with a large enough effect; inconclusive = small, poorly fitted or top-dose-only effect; inactive = no such curve, though single readings can be large or run the other way.
SMILES,Six1-Eya2 inh,BAZ2B inh,JMJD2A Tudor inh,CtBP-E1A inh,G9a inh,HP1b binding inh
O=C1CC(N2CCN(c3ccc(Cl)cc3)CC2)C(=O)N1c1ccc(F)cc1 (stereo not drawn),3,-17%,-21%,-5,-12%,36%
CCCCCn1c(=O)[nH]c2cc(C(=O)NC(C)CC)ccc2c1=O (stereo not drawn),·,2%,11%,·,8%[59 µM],20%
Cc1c(C)n(CC(O)CN2CCN(C)CC2)c2ccccc12 (stereo not drawn),-6,-35%,-31%,·,?,4%[57 µM]
NC(=O)c1sc2nc(N3CCCCC3)c3c(c2c1N)CCCC3,2,?,-13%,-5,35µM*,29%
CCCCCCCCN1C(=O)[C@H](CC(=O)N2CCC(c3ccccc3)CC2)C[C@@]2(C(=O)OC)CC(C)(C)CC=C12,-4,·,·,-7,·,·
COc1cccc2sc(NNC(=O)C3=COCCO3)nc12,7,4%,-21%,8,13µM*,36%
Cc1nn(-c2ncc(C(F)(F)F)cc2Cl)c(=O)n1-c1ccc(F)cc1,5,-12%,50µM*,16,11%,10%
CCC1(CC)N([O-])C(C)=C(c2ccccc2)[N+]1=O,6,3%,-10%,5,10%,19%
O=C(NCc1ccc(Cl)cc1)c1cc([N+](=O)[O-])ccc1Cl,8,-4%,-15%,-2,-2%,30%
O=C(N/N=C\c1c(O)ccc2ccccc12)c1cncc(Br)c1,?,35µM*,56µM*,?,16%,68%
Cc1cc2n(n1)CCCN2C(=O)Nc1ccccc1C(F)(F)F,·,4%[57.1 µM],8%,·,-2%[59 µM],39%
Cc1c(CN(C)C(=O)C2CCC(=O)N(Cc3ccccc3F)C2)[nH]c2ccccc12 (stereo not drawn),-1,·,·,-1,·,·
COc1cccc(Nc2nc(-c3ccccc3)c3cc(C)ccc3n2)c1,·,42%,59%,·,76%[59 µM],118%
COc1cc2cccc(OC)c(=O)c2c(OC)c1OC,4,-17%,-7%,8,50µM*,22%
COc1cccc(S(=O)(=O)N2CCN(S(=O)(=O)c3ccc4c(c3)OCCO4)CC2)c1,·,·,-15%,·,·,·
O=C1c2ccc(Cl)cc2S(=O)(=O)c2cccc(C(=O)N3CCC(Cc4ccccc4)CC3)c21,-22,?,?,-10,-19%[0.501 µM],-11%
Cc1cc(C)nc(NC(=O)/C=C/c2ccccc2Cl)n1,-3,7%,4%,2,-17%[59 µM],34%
CN(CC(=O)Nc1c(Cl)cccc1Cl)C(=O)CCc1nc2sc3c(c2c(=O)[nH]1)CCCC3,-10,?,-34%,-3,21%[0.501 µM],7%
O=[N+]([O-])c1ccccc1S(=O)(=O)N1CCN(C2CCN(Cc3ccccc3)CC2)CC1,-18,-28%,0.71µM*,-3,-29%,?
Cc1cccc(NC(=O)CCCn2nc(C)c3c(C)n(-c4ccccc4)nc3c2=O)c1C,·,-16%,-16%,·,1%[59 µM],24%
COc1ccc(OC)c(CNC(=O)c2ccc(C)c(NC(=O)c3nsc4ccccc34)c2)c1,·,2%,-16%,·,-22%[59 µM],20%[57 µM]
Cc1c([N+](=O)[O-])cnc(Sc2ccccc2)c1[N+](=O)[O-],-3,·,40µM*,·,·,?
O=C(CSc1ncnc2nc[nH]c12)c1ccc2ccccc2c1,-13,-22%,79µM*,-6,-12%[59 µM],17%
COc1ccc(C(=O)Nc2c(O)ccc3ccccc23)cc1,-28,·,79µM*,2,·,?
COc1cccc(C(=O)NCCS(=O)(=O)NCc2ccccn2)c1,6,-3%,2.5µM*,-1,?,-2%
SMILES,Six1-Eya2 inh,BAZ2B inh,JMJD2A Tudor inh,CtBP-E1A inh,G9a inh,HP1b binding inh
COc1ccc(-c2cc(C(=O)N3CCN(c4ncccn4)CC3)c3ccccc3n2)c(OC)c1,-8,-1%,-4%,-21,?,25%
O=C1C2C(C(=O)N1CCN1CCN(Cc3ccc([N+](=O)[O-])cc3)CC1)[C@H]1C=C[C@@H]2C1 (stereo partly drawn),-5,-4%,-11%,-20,-4%,10%
O=C(CSc1ccccn1)Nc1cccc([N+](=O)[O-])c1,8,-15%,-25%,-5,11µM*,-1%
Cc1csc(NC(=O)c2ccc(C)c([N+](=O)[O-])c2)n1,-18,?,-33%,-19,10µM*,1%
O=C(COC(=O)c1ccc2ncsc2c1)NC(=O)NCc1ccccc1,-2,-19%,-16%,-8,-8%,2%
CCCCn1c(N)c(N(CC(C)C)C(=O)c2ccc(-c3ccc([N+](=O)[O-])cc3)o2)c(=O)[nH]c1=O,-3,-2%,-11%,0,40µM*,8%
CNc1cncc(-c2cccc(C(C)=O)c2)n1,-3,·,·,-26,·,·
CCOC(=O)c1nonc1NC(C)=O,7,7%,-9%[57.1 µM],2,16%[59 µM],47%
COc1cccc(N2CCN(C3CC(=O)N(c4ccc(F)c(Cl)c4)C3=O)CC2)c1 (stereo not drawn),-11,-36%,-29%,-13,?,20%
Cc1nc2nc(SCC(=O)O)nn2c(C)c1Cc1ccccc1Cl,-3,8%,7%,-1,28µM*,38%
Cc1ccc(Cc2c(-c3cccc(Cl)c3)nc3c(C)cc(Br)cn23)cc1,-8,·,·,3,·,·
O=c1c(CN2CCN(c3ccccn3)CC2)coc2ccccc12,12,79µM*,22µM*,-6,?,?
Cc1n[nH]c(=O)c2c(NC(=O)COC(=O)Cc3ccc(Cl)cc3Cl)oc(C)c12,0,8%,-14%,0,8%[0.501 µM],37%
CCN1C(c2ccccc2)=C(c2ccccc2)S/C1=C/C=C1\SC(=S)N(C)C1=O,?,2.5µM*,8.9µM*,?,5.6µM*,11µM*
CCCOc1ccccc1-n1sc2c(c1=S)-c1cc(OC)cc3c1N(C(=O)C3=O)C2(C)C,-22,2µM*,2.5µM*,1,?,-81%

# Bioassay records from PubChem BioAssay.
